This passage reports composite z-score and z-score results from PubChem BioAssay.

The nature of assay [1]: small molecules captured by biotinylated probe aFSTL3 – biochemical, small-molecule microarray, fluorescence 635/667, stem cell growth factor project, primary screen (AID 1064).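 Further: measures binding of the biotinylated anti-FSTL3 antibody to printed compounds.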 The settings on record: higher = more signal.
Assay [2] in a line: binders from COS7 lysate, DM2A8 probe, primary screen, torsin A project, cell lysate, small-molecule microarray, fluorescence 635/667 (AID 1065). As to conditions: higher = more signal, COS7 lysate expressing mutant human TOR1A.
A short description of assay [3]: small molecules captured by biotinylated probe aFGF2 – biochemical, small-molecule microarray, fluorescence 635/667, stem cell growth factor project, primary screen (AID 1067).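 Further: measures binding of biotinylated aFGF2 protein to printed compounds on slides; z-score merges feature fluorescence and signal-to-noise across triplicate slides.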 As to conditions: higher = more signal.
Assay [4] in a line: small molecules captured by biotinylated probe aFGF10 – biochemical, small-molecule microarray, fluorescence 635/667, stem cell growth factor project, primary screen (AID 1071).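 Further: score merges 667 nm spot intensity and signal to noise from triplicate slides.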 As to conditions: higher = more signal.
Assay [5] deals with Neurogenic locus notch homolog protein 2 (Homo sapiens) (UniProt Q04721). As to the kind of experiment: small molecules binding Notch2 protein – biochemical, small-molecule microarray, 635 nm fluorescence, stem cell growth factors, primary screen (AID 1073). The settings on record: higher = more signal.
Assay [6] addresses Pro-neuregulin-1, membrane-bound isoform (Homo sapiens) (UniProt Q02297). The experiment in a line: small molecules binding neuregulin-1 protein – biochemical, small-molecule microarray, fluorescence 635/667, psychiatric disease protein project, primary screen (AID 1075).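 Further: score combines 667 nm spot fluorescence with signal to noise.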 The settings on record: NRG1 binding, 635 nm fluorescence, higher = more signal.
The subject of assay [7] is Neuregulin-1 EGF-like domain. The experiment in a line: small molecules binding NRG1 EGF domain – biochemical, small-molecule microarray, 635 nm fluorescence, primary screen (AID 1081).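 Further: binding of the protein to compounds printed on small-molecule microarray slides.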 As to conditions: higher = more signal.
The nature of assay [8]: FRG1 expression reporter modulators in myotubes – cell-based, C2C12 myotubes, firefly/Renilla luciferase, luminescence, FRG1 inhibition for FSHD, primary screen (AID 1084). The settings on record: FRG1 promoter luciferase, higher = more signal, called active from +8 up or from −8 down.
Assay [9] is described as follows: small molecules captured by biotinylated probe aFST – biochemical, small-molecule microarray, fluorescence 635/667, stem cell growth factor project, primary screen (AID 1086).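 Further: score merges 667 nm fluorescence with signal-to-noise of each printed compound spot.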 As to conditions: higher = more signal.
Assay [10] is described as follows: binders of probe aHhip on microarray, primary screen, stem cell growth factor project, biochemical, small-molecule microarray, fluorescence 635/667 (AID 1087).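 Further: score merges spot fluorescence at 667nm with spot signal to noise ratio.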 As to conditions: higher = more signal.

Activity calls are given as the source filed them.

Chain of Neurogenic locus notch homolog protein 2 (Homo sapiens) (Q04721 whole entry, looked up, canonical isoform): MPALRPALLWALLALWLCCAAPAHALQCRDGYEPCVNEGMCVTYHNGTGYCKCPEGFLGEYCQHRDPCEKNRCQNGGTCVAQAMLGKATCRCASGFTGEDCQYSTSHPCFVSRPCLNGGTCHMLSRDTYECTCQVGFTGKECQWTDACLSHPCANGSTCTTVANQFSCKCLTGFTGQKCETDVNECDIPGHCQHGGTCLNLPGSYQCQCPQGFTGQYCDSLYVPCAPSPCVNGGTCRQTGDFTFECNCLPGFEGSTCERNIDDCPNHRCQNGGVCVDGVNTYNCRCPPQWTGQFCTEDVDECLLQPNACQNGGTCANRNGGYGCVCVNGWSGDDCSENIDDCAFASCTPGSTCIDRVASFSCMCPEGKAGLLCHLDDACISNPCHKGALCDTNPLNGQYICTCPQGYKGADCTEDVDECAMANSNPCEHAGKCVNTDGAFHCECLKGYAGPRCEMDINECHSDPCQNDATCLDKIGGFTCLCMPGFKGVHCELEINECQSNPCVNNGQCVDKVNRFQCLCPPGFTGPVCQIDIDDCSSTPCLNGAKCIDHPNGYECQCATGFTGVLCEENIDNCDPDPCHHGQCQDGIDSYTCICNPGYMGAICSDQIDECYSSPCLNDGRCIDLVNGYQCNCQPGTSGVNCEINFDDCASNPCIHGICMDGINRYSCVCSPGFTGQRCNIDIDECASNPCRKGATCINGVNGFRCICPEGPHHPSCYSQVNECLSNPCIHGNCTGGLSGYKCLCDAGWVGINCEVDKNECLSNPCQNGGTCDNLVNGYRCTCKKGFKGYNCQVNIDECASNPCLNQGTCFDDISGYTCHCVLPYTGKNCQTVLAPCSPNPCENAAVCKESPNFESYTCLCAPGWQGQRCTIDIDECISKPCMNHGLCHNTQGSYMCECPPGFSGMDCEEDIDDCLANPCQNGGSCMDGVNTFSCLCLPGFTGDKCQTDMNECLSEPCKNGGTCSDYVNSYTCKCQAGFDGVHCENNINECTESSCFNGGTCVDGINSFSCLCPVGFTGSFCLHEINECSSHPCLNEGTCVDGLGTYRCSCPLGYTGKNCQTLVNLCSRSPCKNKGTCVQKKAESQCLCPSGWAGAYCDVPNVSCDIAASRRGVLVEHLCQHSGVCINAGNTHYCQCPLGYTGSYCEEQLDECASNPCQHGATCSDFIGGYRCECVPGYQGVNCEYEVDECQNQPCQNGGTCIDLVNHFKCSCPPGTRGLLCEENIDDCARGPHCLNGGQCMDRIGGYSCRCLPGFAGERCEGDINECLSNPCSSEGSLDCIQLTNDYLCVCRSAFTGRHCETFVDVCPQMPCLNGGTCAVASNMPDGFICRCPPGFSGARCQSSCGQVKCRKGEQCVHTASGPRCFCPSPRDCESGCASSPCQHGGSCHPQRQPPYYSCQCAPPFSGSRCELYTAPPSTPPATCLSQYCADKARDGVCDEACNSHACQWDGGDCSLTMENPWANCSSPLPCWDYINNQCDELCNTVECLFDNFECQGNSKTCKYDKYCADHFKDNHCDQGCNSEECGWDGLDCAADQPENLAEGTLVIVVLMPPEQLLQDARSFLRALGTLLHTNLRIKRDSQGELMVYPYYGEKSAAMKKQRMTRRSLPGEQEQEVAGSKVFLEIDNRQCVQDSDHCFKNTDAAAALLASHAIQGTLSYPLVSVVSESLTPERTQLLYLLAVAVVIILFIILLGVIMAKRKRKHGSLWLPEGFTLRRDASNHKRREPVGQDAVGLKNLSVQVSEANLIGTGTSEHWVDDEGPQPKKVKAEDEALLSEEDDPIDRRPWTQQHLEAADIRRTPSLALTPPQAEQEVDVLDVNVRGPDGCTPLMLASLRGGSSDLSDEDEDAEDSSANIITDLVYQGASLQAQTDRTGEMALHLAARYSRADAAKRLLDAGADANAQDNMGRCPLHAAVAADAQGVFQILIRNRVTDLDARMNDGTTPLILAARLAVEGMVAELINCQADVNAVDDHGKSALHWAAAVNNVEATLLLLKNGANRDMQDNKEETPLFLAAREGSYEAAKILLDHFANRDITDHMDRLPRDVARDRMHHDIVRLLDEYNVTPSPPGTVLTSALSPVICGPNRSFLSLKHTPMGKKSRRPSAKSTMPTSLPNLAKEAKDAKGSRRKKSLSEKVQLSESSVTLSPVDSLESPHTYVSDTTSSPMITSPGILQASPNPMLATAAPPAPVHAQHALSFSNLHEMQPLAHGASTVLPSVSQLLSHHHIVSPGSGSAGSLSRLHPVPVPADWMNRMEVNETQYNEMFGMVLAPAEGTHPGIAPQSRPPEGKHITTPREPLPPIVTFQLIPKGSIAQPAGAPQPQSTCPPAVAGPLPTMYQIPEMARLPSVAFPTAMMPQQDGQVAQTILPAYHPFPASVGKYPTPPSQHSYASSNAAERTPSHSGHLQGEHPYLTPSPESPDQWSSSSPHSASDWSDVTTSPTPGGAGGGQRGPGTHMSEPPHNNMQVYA
Chain of Pro-neuregulin-1, membrane-bound isoform (Homo sapiens) (Q02297 whole entry, looked up, the tested form may be a part, canonical isoform): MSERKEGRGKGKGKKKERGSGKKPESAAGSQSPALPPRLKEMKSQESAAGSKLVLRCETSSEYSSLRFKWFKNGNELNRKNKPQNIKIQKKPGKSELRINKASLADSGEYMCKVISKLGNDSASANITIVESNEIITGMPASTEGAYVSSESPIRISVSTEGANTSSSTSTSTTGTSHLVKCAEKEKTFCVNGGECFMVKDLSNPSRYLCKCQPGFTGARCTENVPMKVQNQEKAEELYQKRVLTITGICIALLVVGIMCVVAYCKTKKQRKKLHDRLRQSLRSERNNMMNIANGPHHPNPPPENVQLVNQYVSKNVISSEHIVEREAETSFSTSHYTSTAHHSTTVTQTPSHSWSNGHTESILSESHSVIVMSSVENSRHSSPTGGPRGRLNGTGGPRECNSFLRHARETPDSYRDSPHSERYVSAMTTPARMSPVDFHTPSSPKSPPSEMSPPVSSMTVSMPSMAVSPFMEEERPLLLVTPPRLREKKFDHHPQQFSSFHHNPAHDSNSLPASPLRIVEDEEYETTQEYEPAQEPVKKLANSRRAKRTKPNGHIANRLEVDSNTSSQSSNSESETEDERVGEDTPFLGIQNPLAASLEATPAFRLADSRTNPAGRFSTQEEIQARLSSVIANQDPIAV

For `C#CCCCON=C1C[C@@H](O)[C@@H](O)[C@@H]2[C@@H]3C(=O)N(c4cccc(Oc5ccccc5)c4)C(=O)[C@@H]3CC[C@@H]12`, the composite z-score in assay [1] is -0.456; in assay [2], -0.666; in assay [3], -0.0296; in assay [4], 0.967; in [5], 0.88; in assay [6], 1.44. The results for the composite z-score in [7], in assay [9] and in assay [10] were 0.598, 0.319 and -0.334, respectively. Also, the z-score in [8] is 0.407 (inactive).
Take `CCCC[C@@H](O)C1=C(C)C[C@H]2C(=O)N(Cc3ccccc3)C(=O)[C@H]2[C@H]1CO`: the composite z-score is -0.531 in assay [1]; 0.709 in assay [2]; -0.0564 in assay [3]; 0.185 in assay [4]; -0.0286 in assay [5]; 0.0467 in assay [6]. Also, the composite z-score in [7] was -0.322; in [9], -0.0982; in assay [10] it was -0.0237. Further, the z-score in assay [8] is 0.778 (inactive).
Regarding `CO[C@@H]1COC(=O)CC=C[C@@H](C)COC(=O)[C@H](COCc2ccccc2)NC(=O)CC=C[C@H]1C`, the composite z-score in [1] was -0.611; in assay [2], 2.32; in [3], -0.162; in assay [4], -0.903; in assay [5], -0.75; in assay [6], -0.698. Besides, the composite z-score in assay [7] is -0.0535; in assay [9], -0.268; in assay [10], 0.0749. Further, the z-score in assay [8] is -1.05 (inactive).
With `COCCCNC(=O)[C@]1(CCC(=O)OC(C)(C)C)N=C(c2ccc(OCCCO)cc2)O[C@@H]1c1ccccc1N=[N+]=[N-]`, the composite z-score in [1] is 0.0081; in assay [2] it was 1.27; in [3] it was 0.15; in assay [4] it was 0.891; in [5], 1.33; in assay [6] it was 1.62. Also, the composite z-score in [7] was 1.36; in assay [9] it was 1.51; in assay [10] it was 0.107. Besides, the z-score in assay [8] was 3.15 (inactive).
For the compound `COC(=O)[C@H](C)NC(=O)CCC1CC(OC(=O)NCCc2ccc(F)cc2)CC2(CCCC(COC(=O)NCCc3ccc(Cl)cc3)O2)O1` (stereo not given in full), the composite z-score in [1] was -0.655; in assay [2] it was 1.39; in [3], -0.0579; in assay [4], 0.812; in assay [5] it was 1.15; in assay [6], 0.691. The composite z-score was 0.595 in assay [7], 0.393 in [9] and -0.0672 in assay [10]. Besides, in assay [8], the z-score was 1.11 (inactive).
On to `COc1ccc(O[C@H]2C=C[C@@H](c3ccccc3)O[C@@H]2COC(=O)CCC(C)=NOC(C)CN2CCCCc3nc(C)c(C)cc32)cc1` (stereo not given in full), for which the composite z-score in assay [1] is 0.614; in assay [2], -0.017; in assay [3], -0.164; in assay [4] it was -0.102; in assay [5], -0.763; in assay [6] it was -0.0663. The composite z-score in assay [7] was 0.106; in assay [9], -0.62; in assay [10] it was -0.226. In assay [8], the z-score was 0.766 (inactive).
Consider `C=CCC(OC(C)=O)[C@@H]1[C@@H](N(Cc2cc3ccccc3o2)C(=O)Cc2ccc(F)cc2)c2cc(OCCCO)ccc2N1C(=O)Cc1ccc(OC)cc1` (stereo not given in full), for which the composite z-score in [1] is -0.115; in assay [2], 0.102; in assay [3] it was -0.0409; in assay [4], 0.351; in assay [5], -0.383; in assay [6] it was 0.16. The composite z-score is -0.707 in assay [7], -0.0711 in assay [9] and 0.0373 in assay [10]. Also, the z-score in assay [8] is -2.16 (inactive).
Consider `C#CCCCON=C1C[C@@H](O)[C@@H](O)[C@@H]2[C@@H]3C(=O)N(CCC(=O)OCC)C(=O)[C@@H]3CC[C@@H]12`, for which the composite z-score was 1.93 in assay [1]; 0.597 in assay [2]; -0.0505 in [3]; -0.0007 in [4]; -0.835 in assay [5]; 0.107 in [6]. For the same compound, the composite z-score was -0.307 in assay [7], 0.63 in [9] and -0.12 in [10]. The z-score in assay [8] was 0.665 (inactive).
As to `COC(=O)[C@@]1(Cc2ccc(F)cc2)[C@H]2c3cc(C(=O)N(C)C)n(Cc4ccc(OC)c(OC)c4)c3C[C@H]2CN1C(=O)c1ccccc1`, the composite z-score is 0.257 in assay [1]; -0.0565 in [2]; 0.184 in assay [3]; 0.551 in assay [4]; 1.56 in [5]; 0.641 in assay [6]. For the same compound, the figures for the composite z-score in [7], in [9] and in assay [10] were 1.44, 0.169 and 0.402, respectively. Besides, in [8], the z-score was 0.619 (inactive).
`CO[C@H]1O[C@H](CO)[C@@H](OC(=O)Nc2ccc3c(c2)OCO3)[C@H](OC(=O)Nc2ccccc2-c2ccccc2)[C@@H]1OC(=O)Nc1ccccc1-c1ccccc1`: the composite z-score in [1] is 0.0442; in assay [2], -0.029; in [3], -0.0238; in assay [4], 1.13; in assay [5], 1.57; in assay [6], 0.985. The composite z-score is 1.17 in [7], 0.626 in assay [9] and 0.151 in assay [10]. Moreover, the z-score in [8] was 1.36 (inactive).
Consider `COC(=O)CC=C[C@@H](C)[C@H](OC)c1ccccc1Br`, for which the composite z-score in assay [1] was -0.297; in [2] it was 1.46; in assay [3] it was -0.0514; in [4] it was 0.178; in assay [5] it was 0.119; in assay [6], -0.171. Moreover, the composite z-score is -0.26 in assay [7], -0.155 in assay [9] and 0.275 in assay [10]. In assay [8], the z-score was 1.08 (inactive).
Take `O=C1C[C@@H](O)[C@@H](O)[C@@H]2[C@@H]3C(=O)N(C4CCCCC4)C(=O)[C@@H]3CC[C@H]12`: the composite z-score is -0.472 in assay [1]; 0.176 in assay [2]; -0.0638 in assay [3]; 0.593 in assay [4]; 0.698 in [5]; 0.0523 in assay [6]. Further, the composite z-score was 0.797 in assay [7], -0.22 in [9] and -0.511 in assay [10]. For the same compound, the z-score in assay [8] was 0.65 (inactive).
With `CCc1cc2c(nc1CC)CCN(CCC(C)=NOC[C@@H](O)[C@H]1O[C@@H]3OC(C)(C)O[C@@H]3[C@H]1O)C2`, the composite z-score in assay [1] was -0.436; in [2], 0.273; in [3] it was -0.148; in [4], 0.0851; in [5], 0.191; in assay [6] it was 0.146. For the same compound, the values for the composite z-score in assay [7], in assay [9] and in [10] were 0.335, 0.0391 and -0.0088, respectively. Moreover, in assay [8], the z-score is 1.35 (inactive).
In the case of `C=C(/C(=C/C[C@H](OC(=O)c1ccncc1)c1ccc(OCCO)cc1)c1cnc2ccccc2c1)C(C)C`, the composite z-score in [1] was -0.185; in assay [2] it was 0.727; in assay [3], -0.047; in assay [4], 1.09; in assay [5], 1.29; in [6], 0.7. Further, the composite z-score in assay [7] was 1.13; in assay [9], 0.552; in assay [10] it was -0.0296. For the same compound, the z-score in [8] was 1.66 (inactive).
For `COc1ccc(O[C@H]2C=C[C@@H](c3ccccc3)O[C@@H]2COC(=O)CCC(C)=NOCC[C@@H]2C=C[C@H](OC(C)=O)[C@@H](COC(C)=O)O2)cc1`, the composite z-score in [1] is -0.19; in [2] it was 0.779; in assay [3] it was -0.0363; in [4], -0.171; in assay [5] it was -0.086; in assay [6], 0.0028. Moreover, the composite z-score was -0.183 in assay [7], 0.406 in assay [9] and 0.305 in [10]. The z-score in [8] is 1.04 (inactive).
As for `CC(CCN1CCc2nc(-c3ccccc3)c(-c3ccccc3)cc2C1)=NO[C@H](C)c1cn([C@@H]2COC[C@H]2O)nn1`, the composite z-score in [1] is -0.388; in [2], 1.4; in [3] it was -0.0867; in assay [4], 0.259; in assay [5], 0.295; in assay [6] it was 0.646. Besides, the composite z-score in assay [7] is 1.03; in assay [9], 0.133; in assay [10] it was -0.0237. Besides, the z-score in assay [8] is -0.203 (inactive).
With `CCOC(=O)C[C@H]1[C@H](OC(=O)c2ccc(C(=O)c3ccccc3)cc2)[C@@H](NC(=O)c2ccc(-c3ccccc3)cc2)c2cc(OCCCO)ccc2N1C(=O)c1ccc2ccccc2n1`, the composite z-score in assay [1] was -0.378; in [2], 0.292; in assay [3], -0.0685; in assay [4], 0.773; in assay [5] it was 0.643; in assay [6], 0.5. The composite z-score is 0.927 in [7], 0.465 in assay [9] and -0.193 in assay [10]. The z-score in [8] is 0.0728 (inactive).
